The record followed here is PubChem BioAssay (NCATS).

Results filed as inconclusive are left out. Activity calls are given as the source filed them. The call rests on the fitted dose curve; in most records, active means well fitted curve in the direction sought with a large enough effect; inconclusive means small, poorly fitted or top-dose-only effect, or another doubt; inactive means no such curve, though single readings can be large; an effect the other way counts as inactive or inconclusive.

Assay [1] can be described thus: Quantitative High-Throughput drug screen in 47 multiple myeloma cell lines against the NCATS MIPE library collection: Karpas25_ECACC cell viability assay (AID 1918968; further: nearly all actives have a fitted effect of over 35% in size). The gist of the method:
(§1)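 Myeloma cells (500 per well) were exposed to MIPE 4.0 compounds by pin transfer and incubated 48 hours at 37C, 5% CO2. Viability was read as ATP by CellTiter-Glo luminescence, normalised to DMSO (100%) and media-only (0%) wells.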

Assay [2] in a line: Quantitative High-Throughput drug screen in 47 multiple myeloma cell lines against the NCATS MIPE library collection: KMS27_JCRB cell viability assay (AID 1918970). Further: nearly all actives have a fitted effect of over 30% in size. Conditions: KMS27 myeloma cells, CellTiter-Glo ATP viability, 48 h; viability (% of DMSO): at 45.8 µM (top of the series). The gist of the method: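 Each line is seeded at 500 cells per well and treated with library compounds for 48 hours under 37 °C, 5% CO2. CellTiter-Glo is then added for 5 min at room temperature before median relative luminescence is recorded.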
In general terms: In ATP-based viability assays light output follows the ATP content of the culture.

Assay [3] can be described thus: Quantitative High-Throughput drug screen in 47 multiple myeloma cell lines against the NCATS MIPE library collection: NCIH929_DSMZ cell viability assay (AID 1918978). Further: nearly all actives have a fitted effect of over 35% in size. The gist of the method:
(§2)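 qHTS format: cells plated (500/well), pin-dosed with MIPE 4.0 compounds, kept 48 h at 37 °C. Readout was CellTiter-Glo luminescence, median RLU.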

A short description of assay [4]: Quantitative High-Throughput drug screen in 47 multiple myeloma cell lines against the NCATS MIPE library collection: KMS12PE_JCRB cell viability assay (AID 1918972). Further: nearly all actives have a fitted effect of over 30% in size. The gist of the method:
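Luminescent ATP measurement with CellTiter-Glo gives viability, scaled between DMSO-only wells (100%) and media-only wells (0%). Cells, 500 per well, faced library compounds for 48 hours at 37C.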

A short description of assay [5]: Quantitative High-Throughput drug screen in 47 multiple myeloma cell lines against the NCATS MIPE library collection: MMM1_PLB cell viability assay (AID 1918976). Further: nearly all actives have a fitted effect of over 35% in size. The gist of the method:
as §2

Assay [6] in a line: Quantitative High-Throughput drug screen in 47 multiple myeloma cell lines against the NCATS MIPE library collection: KMS12BM_JCRB cell viability assay (AID 1918971). Further: nearly all actives have a fitted effect of over 35% in size. The gist of the method:
(§3)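 Relative luminescence from CellTiter-Glo served as the viability signal, referenced to DMSO-treated (100%) and cell-free medium (0%) controls. Treatment lasted 48 hours at 37C with 500 cells per well.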

The nature of assay [7]: Quantitative High-Throughput drug screen in 47 multiple myeloma cell lines against the NCATS MIPE library collection: KMS20_JCRB cell viability assay (AID 1918973). Further: nearly all actives have a fitted effect of over 45% in size. The gist of the method: as §1
Assay [8] is described as follows: Quantitative High-Throughput drug screen in 47 multiple myeloma cell lines against the NCATS MIPE library collection: KMS26_JCRB cell viability assay (AID 1918975). Further: nearly all actives have a fitted effect of over 45% in size. The gist of the method: as §3
A short description of assay [9]: Quantitative High-Throughput drug screen in 47 multiple myeloma cell lines against the NCATS MIPE library collection: MOLP8_DSMZ cell viability assay (AID 1918977). Further: nearly all actives have a fitted effect of over 45% in size. The gist of the method: as §2
Assay [10] in a line: Quantitative High-Throughput drug screen in 47 multiple myeloma cell lines against the NCATS MIPE library collection: KMS21BM_JCRB cell viability assay (AID 1918974). Conditions: ATP luminescence, 48 h; viability: at 45.8 µM (top of the series). The gist of the method:
as §1
Potency means the concentration at half of the fitted maximal effect.

Take `CNc1nc(-c2ccc3c(N)n[nH]c3c2)cc(N2C[C@@H](C(=O)NC3CCCCC3)CC[C@@H]2C)n1`: the Potency was 2.09 µM (active) in [1], 10.5 µM (active) in [2] and 1.18 µM (active) in [3].

Turning to `CCC[C@@H](NC(=O)[C@@H]1[C@H]2CCC[C@@H]2CN1C(=O)[C@@H](NC(=O)[C@@H](NC(=O)c1cnccn1)C1CCCCC1)C(C)(C)C)C(=O)C(=O)NC1CC1`, the Potency in [1] is 18.7 µM (active); in [4], 14.8 µM (active). For the same molecule, the Potency result in [2] and in assay [3] was “inactive” each time.

With `O=C(O)C1=NC(C(=O)O)CC(C=CN2c3cc(O)c(OC4OC(CO)C(O)C(O)C4O)cc3CC2C(=O)O)=C1` (configuration not stated), the Potency entry in assay [1], in assay [2], in assay [4] and in assay [3] was “inactive” in each case. Also, the Potency in assay [5] is 23.5 µM (active).

As for `CC(C)CN(C[C@@H](O)[C@H](Cc1ccccc1)NC(=O)O[C@H]1CO[C@H]2OCC[C@H]21)S(=O)(=O)c1ccc(N)cc1`, the Potency in [1] was 3.72 µM (active); in assay [6], 20.9 µM (active); in assay [7], 2.96 µM (active); in assay [8], 3.32 µM (active); in [5], 20.9 µM (active). Moreover, the Potency entry in assay [4] and in assay [9] was “inactive” throughout.

For `CC(=O)O[C@]1(C(C)=O)CC[C@H]2[C@@H]3C=C(Cl)C4=CC(=O)[C@@H]5C[C@H]5[C@]4(C)[C@@H]3CC[C@@]21C`, the Potency in assay [1] was 9.35 µM (active); in [2], 18.7 µM (active); in assay [3] it was 9.35 µM (active).

Take `C[C@]12CC[C@@H]3c4ccc(O)cc4CC[C@H]3[C@H]1[C@@H](O)[C@@H](O)[C@H]2O`: in assay [1], the Potency was 26.4 µM (active). Moreover, the Potency result in assay [2], in [8] and in assay [3] was “inactive” in each case.

Consider `CN(C(Cc1ccc(OS(=O)(=O)c2cccc3cnccc23)cc1)C(=O)N1CCN(c2ccccc2)CC1)S(=O)(=O)c1cccc2cnccc12` (configuration not stated), for which the Potency in assay [1] is 11.8 µM (active); in assay [6] it was 10.5 µM (active); in assay [4] it was 5.26 µM (active); in assay [7], 2.64 µM (active); in assay [8] it was 14.8 µM (active); in assay [5], 5.9 µM (active). In [3], the Potency is 16.6 µM (active).

For `O=C(O)C1=CC(O)C(O)[C@H](O)C1` (some centres not stated), the Potency entry in assay [1], in assay [6] and in [4] was “inactive” throughout.

For `CN(C)CCOc1ccc(-c2nc(-c3ccc4c(c3)CCC4=NO)c(-c3ccncc3)[nH]2)cc1`, the Potency in assay [1] is 14.8 µM (active); in assay [6], 20.9 µM (active); in assay [4], 10.5 µM (active); in assay [7], 6.62 µM (active); in assay [10], 7.43 µM (active); in assay [8], 18.7 µM (active). The results for the Potency in assay [5], in assay [9] and in [3] were 20.9 µM (active), 14.8 µM (active) and 16.6 µM (active), respectively.

Take `Cc1nn(Cc2ccccc2Cl)c(C)c1CN(C)CC(O)COc1ccc(Cl)cc1` (configuration not stated): the Potency is 20.9 µM (active) in assay [1]; 23.5 µM (active) in assay [6]; 5.9 µM (active) in assay [4]; 11.8 µM (active) in [7]; 20.9 µM (active) in [8]; 23.5 µM (active) in [3].

On to `CCC=CC[C@H]1C(=O)CC[C@@H]1CC(=O)OC`, for which the Potency result in [1], in assay [4], in assay [10], in [9] and in [3] was “inactive” each time. The Potency is 2.35 µM (active) in assay [6] and 10.5 µM (active) in assay [5].

Consider `Clc1ccc(C2(c3ccc(-c4cn[nH]c4)cc3)CCNCC2)cc1`, for which the Potency in assay [1] is 3.72 µM (active); in assay [6], 23.5 µM (active); in assay [4] it was 23.5 µM (active); in [7] it was 5.26 µM (active); in assay [8], 20.9 µM (active); in [5] it was 1.48 µM (active). The Potency in assay [9] was 20.9 µM (active); in assay [3], 2.96 µM (active).

Regarding `O=C(Nc1ccccc1)Nc1ccc(-c2ccc(C(=O)[C@H]3CCC[C@H]3C(=O)O)cc2)cc1`, the Potency entry in assay [1] and in [3] was “inactive” throughout. Besides, the Potency in assay [2] is 0.372 µM (active).

Take `CCNC(=O)c1noc(-c2cc(C(C)C)c(O)cc2O)c1-c1ccc(CN2CCOCC2)cc1`: the Potency was 0.0332 µM (active) in assay [1], 0.0209 µM (active) in assay [7] and 0.0418 µM (active) in assay [3]. Further, in assay [2], the Potency result is “inactive”.

As for `CC[C@H](C)C(=O)O[C@H]1C[C@H](O)C=C2C=C[C@H](C)[C@H](CC[C@@H](O)C[C@@H](O)CC(=O)O)[C@H]21`, the Potency entry in [1], in assay [6], in assay [4], in assay [7], in assay [10] and in assay [9] was “inactive” each time.

As to `Cn1c(=O)c(-c2c(Cl)cccc2Cl)cc2cnc(Nc3cccc(C(=O)O)c3)nc21`, the Potency result in assay [1] and in assay [3] was “inactive” each time. In addition, the Potency is 0.526 µM (active) in assay [2], 0.0833 µM (active) in assay [10], 3.32 µM (active) in assay [8] and 2.09 µM (active) in [9].

`CNC(=O)[C@H](Cc1ccccc1)NC(=O)[C@H](CC(C)C)[C@H](CSc1cccs1)C(=O)NO`: the Potency in assay [1] was 16.6 µM (active). Besides, the Potency result in assay [2], in [7] and in assay [8] was “inactive” each time.

As to `COc1ccc(C=CC(=O)Nc2ccccc2C(=O)O)cc1OC`, the Potency entry in assay [1], in assay [2], in assay [4], in assay [9] and in assay [3] was “inactive” in each case.

`Cc1cc(NC(=O)Nc2ccc(N(C)C)cc2)c2cc(F)cc(F)c2n1`: the Potency was 3.72 µM (active) in assay [1], 1.66 µM (active) in [4] and 23.5 µM (active) in [9]. Besides, the Potency entry in assay [2] and in [3] was “inactive” in each case.

Consider `O=c1[nH]nc(OCCCc2ccc(Cl)cc2)c(NCc2cccnc2)c1Br`, for which the Potency in [1] was 6.62 µM (active); in assay [6], 18.7 µM (active); in assay [4], 2.64 µM (active); in assay [7], 1.05 µM (active); in assay [10], 4.69 µM (active); in assay [8], 14.8 µM (active). In addition, the Potency was 16.6 µM (active) in assay [5] and 7.43 µM (active) in assay [3].
